Reference: PubChem BioAssay (NCATS)
Results filed as inconclusive are left out. A number with no mark means an inactive call. Activity calls are given as the source filed them. Calls follow the shape of the dose curve; as a rule, active = well fitted inhibition curve with a large enough effect in the signal ratio, with a control signal flat (not every such curve was filed as active); inconclusive = small, poorly fitted or top-dose-only effect, or effect the other way, or a change in a side signal; inactive = flat fitted curve, though single readings scatter; the % refers to the signal ratio.

Biological target: Peroxisome proliferator-activated receptor gamma (Homo sapiens) (UniProt P37231)
Sequence (P37231 whole entry, looked up): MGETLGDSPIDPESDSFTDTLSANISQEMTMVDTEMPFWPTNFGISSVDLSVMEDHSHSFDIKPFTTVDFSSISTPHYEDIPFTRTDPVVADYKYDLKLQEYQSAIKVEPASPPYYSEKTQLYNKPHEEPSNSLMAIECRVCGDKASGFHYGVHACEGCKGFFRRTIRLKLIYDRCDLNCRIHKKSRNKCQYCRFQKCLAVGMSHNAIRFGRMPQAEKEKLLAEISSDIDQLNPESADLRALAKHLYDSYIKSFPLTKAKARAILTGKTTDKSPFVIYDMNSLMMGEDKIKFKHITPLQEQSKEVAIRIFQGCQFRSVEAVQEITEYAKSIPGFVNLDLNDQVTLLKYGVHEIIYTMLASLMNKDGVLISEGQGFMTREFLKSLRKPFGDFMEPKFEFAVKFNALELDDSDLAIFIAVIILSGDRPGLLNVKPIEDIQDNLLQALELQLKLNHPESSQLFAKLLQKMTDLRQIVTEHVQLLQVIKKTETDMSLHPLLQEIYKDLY
Experiment: qHTS assay for small molecule antagonists of peroxisome proliferator-activated receptor gamma signaling (AID 588537);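 also: reporter cells co-stimulated with 50 nM rosiglitazone agonist during compound treatment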
Conditions: HEK293 PPARg-UAS-bla, beta-lactamase ratio, antagonist mode; series mostly up to 76.8 µM; activity, negative = inhibition: at the top concentration
Text: NIH Chemical Genomics Center [NCGC]
U.S. Environmental Protection Agency [EPA]
National Institutes of Environmental Health Sciences [NIEHS]
National Toxicology Program [NTP]
The Peroxisome proliferator-activated receptors (PPARs) are lipid-activated transcription factors of the nuclear receptor superfamily with three distinct subtypes namely PPAR alpha, PPAR delta (also called PPAR beta) and PPAR gamma. All these subtypes heterodimerizes with Retinoid X receptor (RXR) and these heterodimers regulate transcription of various genes. PPAR-gamma (glitazone receptor) ligands have been used in the treatment of type 2 diabetes and dyslipidaemia. It is involved in the regulation of glucose and lipid metabolism. PPAR-gamma activates certain genes like Paraoxonase 1 which is responsible for hydrolyzing organophosphates. PPAR-gamma ligands may also be therapeutically important in the treatment of coronary artery disease, obesity and cancer and atherosclerosis.
NCGC Assay Protocol Summary
Using a beta-lactamase reporter-gene under control of Peroxisome Proliferator-Activated-gamma (PPAR-gamma) response element, a cell-based assay [GeneBLAzer PPAR-gamma-UAS-bla assay developed by Invitrogen] was used to measure PPAR-gamma ligands signaling. GeneBLAzer PPAR-gamma-UAS-bla-HEK293 cells were used with assay medium containing 1% charcoal/dextran treated FBS. The assay was performed in clear bottom black Greiner 1536-well plates. Library compounds were measured for their ability to inhibit the reporter gene activity. Compounds were screened in a titration series in 1536-well format. The fluorescence intensity (405 nm excitation, 460/530 nm emission) was measured using an EnVision plate reader. Data was normalized relative to Rosiglitazone control (50 nM, 100%), and DMSO only wells (basal, 0%). Concentration-response titration points for each compound were fitted to the Hill equation yielding concentrations of half-maximal inhibition (IC50) and maximal response (efficacy) values.
qHTS protocol for PPAR-gamma beta-lactamase assay in antagonist mode
[Step] [Parameter] [Value] [Description]
1. Reagent; 5 uL; 3000 cells/well
2. Incubation; 37 C for 6-6.5 hrs
4. Controls (GW9662, PPAR-gamma antagonist); 23 nL,
5. Agonist (Stimulator); 1uL; Rosiglitazone at 50 nM (final) concentration
6. Incubation; 37 C for 16 hrs
7. Detection reagent; 1 uL of CCF4-dye
8. Incubation; RT for 2 hrs
9. Detection; Fluorescence; Envision plate reader

| Compound | activity, negative = inhibition | outcome |
| --- | --- | --- |
| C[C@]1(O)CC[C@H]2[C@@H]3CCC4=CC(=O)CC[C@]4(C)[C@@]3(F)[C@@H](O)C[C@@]21C | 14.6% | – |
| O=C(O)CCCc1ccc(N(CCCl)CCCl)cc1 | – | inactive |
| COC(=O)C(c1ccccc1)C1CCCCN1 (configuration not stated) | -4.82% | – |
| CCC(C)(C)c1ccc(O)cc1 | – | inactive |
| CCOP(=S)(OCC)Oc1ccc2c(C)c(Cl)c(=O)oc2c1 | -10.8% | – |
| Nc1ccccc1C(=O)O | -1.55% | – |
| Clc1ccc(C(c2ccc(Cl)cc2)C(Cl)(Cl)Cl)cc1 | – | inactive |
| COP(=S)(OC)Oc1cc(Cl)c(Cl)cc1Cl | -9.04% | – |
| CCCC(C)(COC(N)=O)COC(N)=O | 0.496% | – |
| Nc1ccccc1 | 2.43% | – |
| COP(=S)(OC)Oc1ccc(SC)c(C)c1 | – | inactive |
| O=C1c2ccccc2C(=O)c2ccccc21 | 5.85% | – |
| Nc1ccc([As](=O)(O)O)cc1 | 12.5% | – |
| O=P1(N(CCCl)CCCl)NCCCO1 (configuration not stated) | 16.6% | – |
| Oc1ccc(Cl)cc1 | 13.2% | – |
| CC1(C)C(C=C(Cl)Cl)C1C(=O)OC(C#N)c1cccc(Oc2ccccc2)c1 (configuration not stated) | -9.87% | – |
| O=C1c2ccccc2C(=O)C1C(=O)C(c1ccccc1)c1ccccc1 | -14.1% | – |
